Reference: PubChem BioAssay (Tox21)
Values joined by “and” are separate entries in the source; they are usually repeats but may differ in a detail not shown here. Equal entries are not always repeated. Results filed as inconclusive are left out. The source holds several records for some structures; these can differ, active in one and inactive in another. Active and inactive are the calls of the source. Calls follow the shape of the full dose curve.

test: qHTS assay for small molecule disruptors of the mitochondrial membrane potential - cell viability (AID 720634); details: HepG2 viability, ATP luminescence (CellTiter-Glo), 1 h; series mostly up to 83.2 µM; activity change, negative = cytotoxicity: at the top concentration; also: nearly all actives have a fitted effect of over 20% in size;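 as to activity change, negative = cytotoxicity: human HepG2 liver cancer cells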
Outline: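 Measuring cytotoxicity alongside mitochondrial potential, the screen quantified ATP by luminescence in HepG2 cells after 1 hr compound incubation and a 30 min room-temperature CellTiter-Glo step.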
% is scaled to controls: 0 for no effect and ±100 for the full control effect; potency is read from the fitted curve at half-maximal effect.

Row | SMILES | Potency | activity change, negative = cytotoxicity
1 | C[C@@H](NCCCc1cccc(C(F)(F)F)c1)c1cccc2ccccc12 | 26.6 µM (active) | 
2 | CSc1ccc(/C=C2/C(C)=C(CC(=O)O)c3cc(F)ccc32)cc1 |  | 11.9% (inactive)
3 | Nc1ccc(N)c2ccccc12 | 13.7 µM (active) | 
4 | CCOC(=O)O[C@]1(C(=O)OCCl)CC[C@H]2[C@@H]3CCC4=CC(=O)C=C[C@]4(C)[C@H]3[C@@H](O)C[C@@]21C |  | -4.05% (inactive)
5 | CCCCCCCC/C=C\CCCCCCCCOCCO | 79.4 µM (active) | 
6 | CCCCCCOC(=O)c1ccc(O)cc1 | 27.3 µM (active) and 17.2 µM (active) | 
7 | NC(=NCCCCCCN=C(N)/N=C(\N)Nc1ccc(Cl)cc1)/N=C(\N)Nc1ccc(Cl)cc1 |  | -11.8% (inactive)
8 | Oc1ccc(C2(c3ccc(O)cc3)CC3CC2C2CCCC32)cc1 (stereo not given) |  | 7.82% (inactive)
9 | Cc1onc(-c2c(Cl)cccc2Cl)c1C(=O)N[C@@H]1C(=O)N2[C@@H]1SC(C)(C)[C@@H]2C(=O)O |  | -3.36% (inactive)
10 | NNc1nc(-c2ccc(N)cc2)cs1 |  | -13.1% (inactive)
11 | CC/C(=C(\c1ccc(O)cc1)c1ccc(OCCN(C)C)cc1)c1ccccc1 | 68.7 µM (active) | 
12 | CCC(C)Nc1ccc(NC(C)CC)cc1 (stereo not given) | 44.1 µM (active) | 
13 | CC1(C)CCC(C)(C)c2cc(C(=O)Nc3ccc(C(=O)O)cc3)ccc21 |  | -5.9% (inactive)
14 | CCCCCCC[N+](CC)(CC)CCCCc1ccc(Cl)cc1 |  | -4.14% [at 39.1 µM] (inactive)
15 | Fc1ccc([C@@H]2CCNC[C@H]2COc2ccc3c(c2)OCO3)cc1 |  | 7.75% (inactive)
16 | CCCCC(CC)CN=C(N)NC(N)=NCCCCCCN=C(N)NC(N)=NCC(CC)CCCC (stereo not given) | 21.1 µM (active) | 
17 | Cc1cc(CCN2CCN(c3nsc4ccccc34)CC2)cc2c1NC(=O)CC2(C)C | 54.5 µM (active) | 
18 | CCCCCCCCCCCCc1ccc(O)cc1 |  | -17.4% (inactive)
19 | Fc1ccc(C(c2ccc(F)cc2)N2CCN(C/C=C/c3ccccc3)CC2)cc1 |  | -9.1% (inactive)
20 | CCCC(c1cc(C(C)(C)C)c(O)cc1C)c1cc(C(C)(C)C)c(O)cc1C | 39 µM (active) | 
21 | Clc1ccccc1C(c1ccccc1)(c1ccccc1)n1ccnc1 | inactive and 54.5 µM (active) | 
22 | O=C(Oc1cccc2cccnc12)c1ccccc1 |  | 3.26% (inactive)
23 | O=C1CCCCCN1SSN1CCCCCC1=O |  | 8.89% (inactive)
24 | Cc1ccc(O)c(C(C)(C)C)c1 | 27.3 µM (active) and 54.5 µM (active) | 
25 | CCCCCCCC/C=C/CCCCCCCC1=NCCN1CCO | 54.5 µM (active) | 
26 | Oc1ccc2cc(SSc3ccc4cc(O)ccc4c3)ccc2c1 | inactive | 
27 | Cc1c(C)c2c(c(C)c1OC(=O)CCC(=O)O)CC[C@@](C)(CCC[C@H](C)CCC[C@H](C)CCCC(C)C)O2 | inactive | 
28 | O=C1c2c(O)ccc(Nc3ccc(CCO)cc3)c2C(=O)c2c([N+](=O)[O-])ccc(O)c21 |  | -8.9% (inactive)
29 | O=C(c1ccc(F)cc1)C1CCN(CCn2c(=O)[nH]c3ccccc3c2=O)CC1 |  | -6.23% (inactive)
30 | Cc1cccc(CN2CCN(C(c3ccccc3)c3ccc(Cl)cc3)CC2)c1 (stereo not given) |  | -7.01% [at 39.1 µM] (inactive)
